Test results published in ChEMBL document CHEMBL4513146, “CO-ADD screening of Karazin Kharkiv National University (Ukraine) compounds”.
Results with a measured potency or affinity are listed apart.

Assays:
[1] = system: Staphylococcus aureus; conditions: Concentration 32 ug.mL-1;; ASSAY_TEST Inhibition of Bacterial Growth; detection method Absorption (OD600); MEDIA CAMHB; plate type 384well; NBS; CORNING #3640; time 18 hr
[2] = system: Escherichia coli; conditions: Concentration 32 ug.mL-1;; ASSAY_TEST Inhibition of Bacterial Growth; detection method Absorption (OD600); MEDIA CAMHB; plate type 384well; NBS; CORNING #3640; time 18 hr

Compound | Inhibition [1] | Inhibition [2]
CCOC(=O)c1ccc(NC(=O)Cn2nc3c4sc(N5CCCC5)nc4ncn3c2=O)cc1 | 6.07% | -11.73%
COc1ccc(Cl)cc1NC(=O)CSc1nc2ccccc2n2cnnc12 | 12.82% | 5.77%
O=C(Cn1nc2c3cc(F)ccc3ncn2c1=O)Nc1ccc2c(c1)OCO2 | 5.65% | -3%
COc1ccccc1NC(=O)Cn1nc2c(Oc3ccc(Cl)cc3)nccn2c1=O | 6.15% | -7.74%
CC(C)CCn1c(=O)c2ccc(C(=O)NC3CCCC3)cc2n2c(=O)n(CC#N)nc12 | 11.46% | 0.05%
CC(C)(C)Sc1ccc2nn(CC(=O)N3CCN(c4ccc(F)cc4)CC3)c(=O)n2n1 | 4% | 5.62%
COC(=O)c1sccc1NC(=O)CSc1nc2ccccc2n2c(C)nnc12 | 17.15% | 5.14%
COc1cc(NC(=O)Cn2nc3c(Sc4cccc(F)c4)nccn3c2=O)cc(OC)c1 | 9.3% | -0.8%
CCCc1nnc2c(=O)n(CC(=O)Nc3cccc(C#N)c3)c3ccccc3n12 | 1.38% | -7.78%
Cc1cc2nn(CC(=O)NCc3ccco3)c(=O)n2c(Nc2ccc(C)c(F)c2)n1 | 0.2% | -8.01%
O=c1c2sccc2n2c(SCc3cccc(C(F)(F)F)c3)nnc2n1Cc1cccs1 | 3.6% | -11.21%
COc1cc(NC(=O)CSc2nnc3c(=O)n(-c4cccc(F)c4)ccn23)cc(OC)c1 | 10.57% | -3.07%
Cc1ccc(-c2ccc3nn(CC(=O)N4CCN(c5ccccc5F)CC4)c(=O)n3n2)cc1C | 3.55% | -1.18%
CCOC(=O)c1cccc(NC(=O)CSc2nnc3ccc(C(=O)Nc4cccc(F)c4)cn23)c1 | 5.02% | -5.71%
Cc1ccc(Oc2nccn3c(=O)n(CC(=O)NCc4cccs4)nc23)cc1 | 11.07% | 1.37%
O=C(Cn1nc2ccc(C(=O)NCc3ccccc3)cn2c1=O)Nc1ccc2c(c1)OCO2 | 7.86% | -0.58%
COc1ccccc1CNC(=O)Cn1nc2c(N3CCSCC3)nccn2c1=O | 5.62% | -5.9%

Compound | Inhibition [1] | Inhibition [2]
Cc1ccc(NC(=O)Cn2nc3ccc(C(=O)NCc4ccccc4)cn3c2=O)c(Br)c1 | -7.88% | -9.76%
Cc1nnc2c(SCC(=O)Nc3ccc4c(c3)OCCO4)nc3ccccc3n12 | 5.53% | 3.38%
Cc1ccccc1Cn1nc2c(=O)n(-c3cccc(Cl)c3C)ccn2c1=O | -10.1% | -10.57%
O=c1c2nn(Cc3ccc([N+](=O)[O-])cc3)c(=O)n2ccn1-c1ccccc1 | 12.75% | -1.5%
CC(C)c1nnc2c(=O)n(CC(=O)Nc3cc(Cl)ccc3Cl)c3ccccc3n12 | 3.75% | 5.3%
Cc1cccc(NC(=O)Cn2nc3c4cc(-c5ccc(Cl)cc5)nn4ccn3c2=O)c1C | 5.13% | -1.29%
COc1ccccc1NC(=O)Cn1nc2c(SC3CCCCC3)nccn2c1=O | -13.71% | -14.54%
Cc1ccc(Sc2ccc3nn(CC(=O)Nc4ccc(F)c(Cl)c4)c(=O)n3n2)cc1 | 7.06% | 0.26%
COc1cc(NC(=O)Cn2nc3c(N4CCCC4)nccn3c2=O)cc(OC)c1 | 5.55% | -2.57%
COc1cccc(-n2ccn3c(SCC(=O)c4cc(C)c(C)cc4C)nnc3c2=O)c1 | 15.67% | -4.7%
COC(=O)c1ccc(NC(=O)Cn2c(=O)c3nnc(C(C)C)n3c3ccccc32)cc1 | 8.86% | 0.09%
Cc1cc2nn(CC(=O)N3CCCC3)c(=O)n2c(Nc2ccc(C)c(F)c2)n1 | 5.2% | -7.93%
CCc1nnc2c(SCC(=O)Nc3cccc(OC)c3)nc3ccccc3n12 | 0.35% | -7.16%
Cc1oc(-c2cccc(Cl)c2)nc1CSc1nc2ccccc2n2c(C)nnc12 | 0.94% | 1.96%
Cc1cc(C)cc(Oc2nccn3c(=O)n(CC(=O)Nc4ccc(Cl)cc4F)nc23)c1 | 18.94% | 4.01%
Cc1cc(Br)ccc1NC(=O)Cn1nc2c(Sc3cccc(F)c3)nccn2c1=O | 10.13% | -1.3%
